Measured values as given in PubChem BioAssay (Tox21).
Records with an inconclusive call do not appear. The source made the active and inactive calls. Unless noted, calls follow the shape of the dose curve; as a rule, active = well fitted curve in the direction sought with a large enough effect in the repeat runs; inconclusive = weak or mixed curves; inactive = no such curve, though single readings can be large; an effect the other way counts as inactive or inconclusive.

Legend:
[1] = qHTS assay to identify small molecule agonists of the vitamin D receptor (VDR) signaling pathway - cell viability counter screen (AID 743224); also: % is scaled to controls: 0 for no effect and ±100 for the full control effect; nearly all actives have a fitted effect of over 50% in size
In short: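 Counter screen for cytotoxicity: VDR-bla cells at 2,000 cells/well, 16 h compound exposure, then CellTiter-Glo luminescence after the beta-lactamase measurement.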

[2] = qHTS assay to identify small molecule antagonists of the vitamin D receptor (VDR) signaling pathway - cell viability counter screen (AID 743225); also: % is scaled to controls: 0 for no effect and ±100 for the full control effect; nearly all actives have a fitted effect of over 50% in size
In short: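 Cytotoxicity counter screen read by CellTiter-Glo luminescence (30 min, room temperature) in the same wells as the VDR-bla antagonist readout. HEK 293T VDR-UAS-bla cells had 16 h at 37C with compound and 3 nM (final) 1-alpha,25-dihydroxyvitamin D3, then 2 h with FRET substrate.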

[3] = qHTS assay to identify small molecule agonists of the NFkB signaling pathway (AID 1159509; active = well fitted curve in the direction sought with a large enough effect in the signal ratio in the repeat runs, not every such curve was filed as active; the % refers to the signal ratio; also: % is scaled to controls: 0 for no effect and ±100 for the full control effect)
In short: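 Readout: FRET fluorescence, 405 nm excitation, 460/530 nm emission; beta-lactamase expression disrupts FRET. Cells: ME-180 stably carrying NF-kB-driven bla reporter. Compound exposure 5 hr, 37 C, 5% CO2.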

[4] = qHTS assay to identify small molecule agonists of the NFkB signaling pathway - cell viability counter screen (AID 1159515; calls by dose curve; also: % is scaled to controls: 0 for no effect and ±100 for the full control effect; nearly all actives have a fitted effect of over 55% in size)
In short: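 Counter screen run alongside the NFkB-bla agonist assay: ME-180 reporter cells exposed to compounds for 5 hr, then lysed with CellTiter-Glo in the same wells. Luminescence, read after 30 min, reflects viable cells.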

[5] = qHTS assay to identify small molecule agonists of the endoplasmic reticulum stress response signaling pathway (AID 1159516; active = well fitted activation curve with a large enough effect in the signal ratio in the repeat runs, not every such curve was filed as active; the % refers to the signal ratio; also: % is scaled to controls: 0 for no effect and ±100 for the full control effect)
In short: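 For this screen, HeLa cells stably carrying beta-lactamase under the ER stress response element received test compounds, positive controls or DMSO for 5 hr at 37 C; B/G FRET substrate was then added and dual-wavelength emission recorded.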

[6] = qHTS assay to identify small molecule agonists of the endoplasmic reticulum stress response signaling pathway - cell viability counter screen (AID 1159517; calls by dose curve; also: % is scaled to controls: 0 for no effect and ±100 for the full control effect; nearly all actives have a fitted effect of over 50% in size)
In short: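 Cytotoxicity of test compounds toward ESRE-bla HeLa cells was assessed after 5 hr exposure. The luminescent CellTiter-Glo signal was measured 30 min after reagent addition.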

[7] = target: Nuclear receptor ROR-gamma (Homo sapiens) (UniProt P51449); experiment: qHTS assay to identify small molecule antagonists of the retinoid-related orphan receptor gamma (ROR-gamma) signaling pathway (AID 1159521; also: top concentration of the series differs between compounds; % is scaled to controls: 0 for no effect and ±100 for the full control effect; nearly all actives have a fitted effect of over 50% in size)
In short: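 Antagonist read-out: drop in luminescence (ONE-Glo) from an RORE-LUC reporter in CHO cells with doxycycline-inducible ROR-gamma; 2 hr compound pretreatment, 1 uM doxycycline, 16 hr incubation at 37 C.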

[8] = qHTS assay to identify small molecule agonists of the AP-1 signaling pathway - cell viability counter screen (AID 1159525; calls by dose curve; also: nearly all actives have a fitted effect of over 55% in size)
In short: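 Each titration point was normalised to DMSO and tetra n-octyl ammonium bromide controls. The read was Cell Titer Glo luminescence after 30 min at RT, following 5 h compound exposure of ME-180 AP-1-bla cells at 37 °C.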

[9] = qHTS assay to identify small molecule agonists of the AP-1 signaling pathway (AID 1159526; calls by dose curve; also: % is scaled to controls: 0 for no effect and ±100 for the full control effect)
[10] = target: Retinoic acid receptor RXR-alpha (Homo sapiens) (UniProt P19793); experiment: qHTS assay to identify small molecule agonists of the RXR signaling pathway (AID 1159527; calls by dose curve; also: % is scaled to controls: 0 for no effect and ±100 for the full control effect; nearly all actives have a fitted effect of over 35% in size)
In short: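 Agonist-mode beta-lactamase reporter assay: HEK 293T RXR-alpha-UAS-bla cells treated 16 hr at 37 C with compounds, 9-cis retinoic acid as positive control. LiveBLAzer FRET substrate, 405 nm excitation, 460/530 nm emission.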

[11] = qHTS assay to identify small molecule agonists of the RXR signaling pathway - cell viability counter screen (AID 1159529)
In short: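 CellTiter-Glo luminescence gave viability in the wells also read for beta-lactamase. Cells (RXR-alpha-UAS-bla HEK 293T, 2% charcoal-stripped FBS medium) had 5 hr plating, then 16 hr compound exposure at 37 C; tetraoctyl ammonium bromide served as positive control.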

[12] = qHTS assay to identify small molecule antagonists of the retinoid acid receptor (RAR) signaling pathway - cell viability counter screen (AID 1159551); also: % is scaled to controls: 0 for no effect and ±100 for the full control effect; nearly all actives have a fitted effect of over 35% in size
In short: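 Measured by luminescent ATP detection, viability reflects C3RL4 cells treated 6 h at 37 C with test chemicals in the presence of 1 uM (final) retinol.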

[13] = qHTS assay to identify small molecule antagonists of the retinoic acid receptor (RAR) signaling pathway (AID 1159552)
In short: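 Luminescent RARE reporter read-out in C3RL4 cells: 6 hr co-treatment at 37 C of test compounds with retinol at 1 uM final. Cells plated overnight beforehand; luciferase reagent incubated 30 min at room temperature before reading.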

[14] = qHTS assay to identify small molecule agonists of the retinoic acid receptor (RAR) signaling pathway (AID 1159553); settings: C3RL4 RARE luciferase reporter, agonist, 6 h; activation: at 73.3 µM (top of the series); also: % is scaled to controls: 0 for no effect and ±100 for the full control effect
In short: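 6 hr compound exposure (DMSO vehicle) of overnight-plated C3RL4 RARE-luc cells at 37 C; luminescence quantified after 30 min RT with luciferase reagent.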

[15] = qHTS assay to identify small molecule antagonists of the estrogen related receptor (ERR) signaling pathway from Tox21 library - cell viability counter screen (AID 1224834); also: % is scaled to controls: 0 for no effect and ±100 for the full control effect; nearly all actives have a fitted effect of over 30% in size
In short: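 Seeded ERR cells were rested 6 h at 37 C/5% CO2 before compounds, positive and negative controls or DMSO were added. Incubation continued for 17.5 h, and viability was then quantified by CellTiter-Fluor fluorescence.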

[16] = target: Luciferin 4-monooxygenase (Photinus pyralis) (UniProt P08659); experiment: qHTS assay to identify small molecule inhibitors of firefly luciferase (AID 1224835); also: % is scaled to controls: 0 for no effect and ±100 for the full control effect; nearly all actives have a fitted effect of over 25% in size
In short: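 Quantitative HTS format; KM concentrations of both substrates. Purified P. pyralis FLuc activity quantified from luminescence images.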

[17] = qHTS assay to identify small molecule agonists of the constitutive androstane receptor (CAR) signaling pathway - cell viability counter screen (AID 1224836); also: % is scaled to controls: 0 for no effect and ±100 for the full control effect; nearly all actives have a fitted effect of over 45% in size
In short: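 Cell viability multiplexed with the CAR agonist screen: CellTiter-Fluor fluorescence after 23 hr at 37 C. HepG2-CYP2B6-hCAR cells got compounds at 15 concentrations with PK11195 at 0.75 uM final.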

[18] = qHTS assay to identify small molecule antagonists of the constitutive androstane receptor (CAR) signaling pathway - cell viability counter screen (AID 1224837); also: % is scaled to controls: 0 for no effect and ±100 for the full control effect; nearly all actives have a fitted effect of over 45% in size
In short: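 To flag cytotoxic false antagonists, HepG2 hCAR/CYP2B6-2.2kb cells were treated 23 hr with 15-concentration compound series and 50 nM CITCO at 37 C/5% CO2; CellTiter-Fluor fluorescence was the measured end point.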

[19] = target: Nuclear receptor subfamily 1 group I member 3 (Homo sapiens) (UniProt Q14994); experiment: qHTS assay to identify small molecule antagonists of the constitutive androstane receptor (CAR) signaling pathway (AID 1224838);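 also: HepG2 cells stably expressing hCAR with CYP2B6 luciferase reporter stimulated by CITCO; % is scaled to controls: 0 for no effect and ±100 for the full control effect; nearly all actives have a fitted effect of over 40% in size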
In short: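 Human hepatoma HepG2 cells expressing hCAR and a CYP2B6 promoter (2.2 kb) luciferase construct; compound titration (15 points) with 50 nM CITCO final, 24 h at 37 C/5% CO2; luminescence via ONE-Glo after 30 min at room temperature.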

[20] = qHTS assay to identify small molecule antagonists of the retinoid-related orphan receptor gamma (ROR-gamma) signaling pathway - cell viability counter screen (AID 1159520)
In short: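 Tet-on ROR gamma CHO cells (1,000/well) were plated 4 hr, given compounds in DMSO for 2 hr at 37 C, then induced with 1 uM final doxycycline for 16 hr. Viability was read as ATP by CellTiter-Glo luminescence after 30 min.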

Chain of Retinoic acid receptor RXR-alpha (Homo sapiens) (P19793 whole entry, looked up): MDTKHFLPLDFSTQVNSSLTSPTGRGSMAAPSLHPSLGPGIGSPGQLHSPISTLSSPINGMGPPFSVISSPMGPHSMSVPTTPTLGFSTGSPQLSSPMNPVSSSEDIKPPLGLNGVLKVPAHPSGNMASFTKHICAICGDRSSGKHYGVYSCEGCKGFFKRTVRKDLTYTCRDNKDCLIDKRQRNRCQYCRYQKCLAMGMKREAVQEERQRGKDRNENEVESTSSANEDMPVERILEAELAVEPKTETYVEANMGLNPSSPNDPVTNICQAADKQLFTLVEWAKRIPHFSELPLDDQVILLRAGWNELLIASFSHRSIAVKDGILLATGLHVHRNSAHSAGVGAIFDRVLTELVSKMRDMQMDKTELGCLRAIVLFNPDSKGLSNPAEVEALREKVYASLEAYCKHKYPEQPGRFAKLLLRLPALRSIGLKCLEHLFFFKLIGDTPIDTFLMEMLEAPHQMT
Chain of Luciferin 4-monooxygenase (Photinus pyralis) (P08659 whole entry, looked up): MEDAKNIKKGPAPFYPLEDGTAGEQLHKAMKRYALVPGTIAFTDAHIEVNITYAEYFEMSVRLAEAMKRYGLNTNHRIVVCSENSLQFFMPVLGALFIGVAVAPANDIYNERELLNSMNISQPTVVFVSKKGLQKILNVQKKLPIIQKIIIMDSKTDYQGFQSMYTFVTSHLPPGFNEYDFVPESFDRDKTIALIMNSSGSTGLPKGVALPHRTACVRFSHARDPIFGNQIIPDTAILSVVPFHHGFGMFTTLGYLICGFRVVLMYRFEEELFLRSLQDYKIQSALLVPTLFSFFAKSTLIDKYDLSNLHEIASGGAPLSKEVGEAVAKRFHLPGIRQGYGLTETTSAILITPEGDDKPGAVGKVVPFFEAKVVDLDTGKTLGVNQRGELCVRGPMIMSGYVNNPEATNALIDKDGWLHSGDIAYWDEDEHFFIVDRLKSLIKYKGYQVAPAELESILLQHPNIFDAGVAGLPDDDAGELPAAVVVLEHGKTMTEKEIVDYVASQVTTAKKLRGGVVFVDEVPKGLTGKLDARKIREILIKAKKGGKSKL
Chain of Nuclear receptor subfamily 1 group I member 3 (Homo sapiens) (Q14994 whole entry, looked up): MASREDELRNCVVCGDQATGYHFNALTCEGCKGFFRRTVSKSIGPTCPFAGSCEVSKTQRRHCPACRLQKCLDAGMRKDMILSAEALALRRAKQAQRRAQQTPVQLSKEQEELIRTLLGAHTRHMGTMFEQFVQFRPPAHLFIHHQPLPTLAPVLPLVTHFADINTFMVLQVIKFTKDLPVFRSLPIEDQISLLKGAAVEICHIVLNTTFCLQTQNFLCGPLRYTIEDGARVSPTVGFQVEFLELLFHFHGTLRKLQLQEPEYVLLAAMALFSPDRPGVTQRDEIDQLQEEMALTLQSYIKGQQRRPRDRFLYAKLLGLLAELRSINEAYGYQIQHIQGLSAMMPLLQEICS

CCCOCCOCCOCCO
inactive: outcome [1] | outcome [2] | outcome [3] | outcome [4] | outcome [5] | outcome [6] | outcome [7] | outcome [8] | outcome [9] | Potency [10] | outcome [11] | outcome [12] | Potency [13] | Potency [14] | Potency [15] | Potency [16] | outcome [17] | Potency [18]

F[Si-2](F)(F)(F)(F)F
inactive: outcome [2] | outcome [3] | outcome [4] | outcome [5] | outcome [6] | outcome [7] | outcome [8] | outcome [9] | Potency [10] | outcome [11] | outcome [12] | Potency [13] | Potency [14] | Potency [15] | Potency [16] | outcome [17] | Potency [18]

C=CC(C)(O)CC/C=C(\C)CC (stereo not given)
inactive: outcome [1] | outcome [2] | outcome [3] | outcome [4] | outcome [5] | outcome [6] | outcome [8] | outcome [9] | Potency [10] | outcome [11] | outcome [12] | Potency [13] | Potency [14] | Potency [15] | Potency [16] | outcome [17] | Potency [18]

C=CCOc1cc(Cl)ccc1C(=O)NCCN(CC)CC
inactive: outcome [2] | outcome [3] | outcome [4] | outcome [5] | outcome [6] | outcome [7] | outcome [8] | outcome [9] | Potency [10] | outcome [11] | outcome [12] | Potency [13] | Potency [14] | Potency [16] | outcome [17] | Potency [18] | Potency [19]

CCCCCCCCCCCCOC(C)=O
inactive: outcome [1] | outcome [2] | outcome [3] | outcome [4] | outcome [5] | outcome [6] | outcome [20] | outcome [8] | outcome [9] | Potency [10] | outcome [12] | Potency [13] | Potency [14] | Potency [15] | Potency [16] | outcome [17] | Potency [18]

O=C(O)C(=O)Nc1cccc(-c2nn[nH]n2)c1
inactive: outcome [1] | outcome [2] | outcome [3] | outcome [4] | outcome [5] | outcome [6] | outcome [8] | outcome [9] | Potency [10] | outcome [11] | outcome [12] | Potency [13] | Potency [14] | Potency [15] | Potency [16] | outcome [17] | Potency [18]

CCCCCCCCCCCCCCCCI
inactive: outcome [1] | outcome [2] | outcome [3] | outcome [4] | outcome [5] | outcome [6] | activity change, negative = inhibition [7] 2.8% [at 19 µM] | viability change, negative = cytotoxic [8] -11.4% [at 15.8 µM] | activation [9] -9.43% [at 15.8 µM] | activation [10] 7.13% [at 15.8 µM] | activity change, negative = cytotoxicity [11] 14.9% [at 15.8 µM] | activity change, negative = cytotoxicity [12] -0.67% [at 19 µM] | activity, negative = inhibition [13] -6.93% [at 19 µM] | Potency [14] | activity change, negative = inhibition [16] 0.965% [at 23.6 µM] | viability change, negative = cytotoxic [17] -8.08% [at 19 µM] | activity change, negative = cytotoxicity [18] -13% [at 19 µM]
